# The entries come from a sample that favours hits as a whole.
# PTK2B oligo ant: blocks oligomerization of human Pyk2 in cells | Q293 cells, Pyk2 FERM NanoBiT luminescence; active compounds read low | z-score (the deposit names both 25 µM and 10 µM) | 99,000 compounds, 0.83% hits;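 active means Z-score of -3 or lower, scaled per plate to the spread of control and sample wells; inactive means z-score above -3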;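 further: negative z-score means lost luminescence so less FERM oligomerization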
# Target sequence (Q14289 whole entry, looked up): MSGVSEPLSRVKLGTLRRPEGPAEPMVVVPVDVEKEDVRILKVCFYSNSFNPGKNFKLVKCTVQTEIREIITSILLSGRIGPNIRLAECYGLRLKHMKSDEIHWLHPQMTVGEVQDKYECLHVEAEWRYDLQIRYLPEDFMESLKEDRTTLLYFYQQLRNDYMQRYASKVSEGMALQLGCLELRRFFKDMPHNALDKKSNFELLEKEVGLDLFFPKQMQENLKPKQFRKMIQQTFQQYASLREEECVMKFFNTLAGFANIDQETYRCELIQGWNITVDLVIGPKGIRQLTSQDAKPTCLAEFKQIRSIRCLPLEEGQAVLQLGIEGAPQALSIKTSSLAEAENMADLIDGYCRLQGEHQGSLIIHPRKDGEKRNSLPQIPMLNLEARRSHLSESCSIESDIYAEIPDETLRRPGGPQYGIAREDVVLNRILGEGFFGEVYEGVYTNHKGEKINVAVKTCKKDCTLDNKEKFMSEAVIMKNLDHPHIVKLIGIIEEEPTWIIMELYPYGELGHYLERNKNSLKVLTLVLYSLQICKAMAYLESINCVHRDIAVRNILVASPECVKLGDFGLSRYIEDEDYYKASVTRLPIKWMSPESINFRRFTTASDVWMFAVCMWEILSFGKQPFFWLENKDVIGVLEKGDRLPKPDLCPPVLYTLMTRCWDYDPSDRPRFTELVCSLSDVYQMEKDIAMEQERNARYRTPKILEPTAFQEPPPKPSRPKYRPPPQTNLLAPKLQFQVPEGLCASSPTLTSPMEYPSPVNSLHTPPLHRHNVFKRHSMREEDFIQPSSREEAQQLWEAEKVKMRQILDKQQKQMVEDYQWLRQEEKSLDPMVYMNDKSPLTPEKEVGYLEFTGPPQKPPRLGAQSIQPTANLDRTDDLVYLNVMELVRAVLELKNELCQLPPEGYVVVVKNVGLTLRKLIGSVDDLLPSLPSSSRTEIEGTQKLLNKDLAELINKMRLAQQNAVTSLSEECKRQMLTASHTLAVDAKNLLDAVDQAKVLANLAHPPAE
# D1 mod: D1 dopamine receptor (human) allosteric modulation. P21728. AID 641. B-score at 10 µM. 58,000 compounds, 5.9% hits. HEK293 D1, CRE-luciferase, dopamine EC30 potentiation; actives deviate in either direction;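 active means luminescence count or its row- and column-corrected plate score outside the 99.7% band of the plate's sample wells, on either side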
# FAK blocker: inhibitors of human focal adhesion kinase. inhibition, %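 (tested at 7 µM)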. Q05397. 97,000 compounds, 0.84% hits. biochemical FAK kinase activity assay; in the data active means inhibition above about 19%;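 further: 0% = DMSO and 100% = reference compound high control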
# Mac1 fbg inh: inhibitors of human CD11b/CD18 binding to fibrinogen; P05107+P11215; K562 CD11b/CD18 adhesion to fibrinogen, ATPlite luminescence; Mn2+ added to activate the integrin; inhibition, % at 10 µM; 93,000 compounds, 0.54% hits;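 active means primary inhibition of 50% or more at 10 µM, then 40% or more on retest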
# CD11b adhes enh: enhancers of human CD11b/CD18 binding to fibrinogen. K562 CD11b/CD18 adhesion to fibrinogen, ATPlite luminescence. 93,000 compounds, 0.07% hits. activation, % at 10 µM. P05107+P11215. AID 1499;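 active means 10 µM primary screen giving 50% or more activity, confirmed by 40% or more on retest at that dose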
# DAT uptake mod: modulates human dopamine transporter uptake under cocaine; Q01959; LLC-PK1 hDAT cells, [14C]-dopamine uptake with cocaine IC80; actives deviate in either direction; B-score at 10 µM; 110,000 compounds, 1.3% hits; AID 449768;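 active means Z score or B-score, a plate-position-corrected score, falls beyond the plate's 99.7% confidence bounds, in either direction; inactive means both scores lie inside the 99.7% bounds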;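 further: scored against the spread of the other compound wells on the same plate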
# D1 mod confirm: confirmation of human D1 dopamine receptor allosteric modulators; shares compounds with D1 mod; HEK293 D1 CRE-luciferase, dopamine EC30 potentiation; active compounds read high; luminescence at 10 µM; 2,200 compounds, 88% hits; AID 642;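 active means luminescence in either of two replicates above the same-plate mean plus 3 SD of the low-dose dopamine control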
# D1 ag no DA: activates D1 CRE-luciferase signal without dopamine present | luminescence at 10 µM | HEK293 D1 CRE-luciferase, luminescence, no dopamine; active compounds read high | AID 646 | 1,900 compounds, 0.8% hits | shares compounds with D1 mod; in the data active means luminescence above about 3900
# Isoprot counter: counter-screen for D1 modulators: isoproterenol response in HEK293 cells. shares compounds with D1 mod. 2,200 compounds, 63% hits. HEK293 D1 CRE-luciferase, isoproterenol EC30 counter-screen. calls only at 10 µM. AID 647;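 active means luminescence in either replicate above plate mean of wells with a partly effective reference agonist dose plus 3 SD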;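 further: isoproterenol raises cAMP through native beta-adrenoceptor Gs so signal bypasses D1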
# Numbers without * were called inactive; i = inactive; / = not tested or not shown; + = active, no number.
SMILES,PTK2B oligo ant,D1 mod,FAK blocker,Mac1 fbg inh,CD11b adhes enh,DAT uptake mod,D1 mod confirm,D1 ag no DA,Isoprot counter
O=S(=O)(c1ccc2oc3ccccc3c2c1)N1CCOCC1,-1.3,/,-1,-1,-5,0.02,/,/,/
CCOC(=O)c1cnc2c(OC)cccc2c1Nc1ccc2c(c1)OCCO2,/,/,/,-5,0,/,/,/,/
O=C(OCc1nnc(-c2ccccc2)o1)c1ccco1,-0.06,-0.097,1,-1,-1,0.0028,/,/,/
CC(Sc1nnnn1-c1ccccc1)C(=O)Nc1ccc(Cl)cn1 (configuration not stated),-2.4,0.29,0,-26,2,0.91,/,/,/
NC(=O)C1CCN(C(c2ccccc2Cl)c2nnnn2Cc2ccc3c(c2)OCO3)CC1 (configuration not stated),-1.7,0.58,0,-27,0,-1.4,/,/,/
COC(=O)c1cc2oc(C)cc2n1CC(=O)Nc1cc(C)cc(C)c1,-0.68,-0.45,1,-19,5,-0.32,/,/,/
C=CCc1cccc2cc(C(=O)Nc3ccc(S(=O)(=O)Nc4nnc(CC)s4)cc3)c(=O)oc12,/,/,/,-5,39,/,/,/,/
CCCCn1cc(C(C)(C)C)c(C#N)c1NC(C)=O,/,6*,2,-2,3,-0.0076,9748*,1536,+
C=CCc1ccccc1OCCn1ccnc1,0.65,4.2*,1,-4,-3,-0.85,15712*,1544,i
COc1ccc(CCN(Cc2cc3cc(C)ccc3[nH]c2=O)C(=O)N2CCCC2)cc1OC,-0.84,9.1*,/,-3,-2,0.77,13088*,1584,+
Cc1ccc(-c2cc3nc(-c4ccccc4)cc(N)n3n2)cc1,-1.7,/,-2,-41,10,0.61,/,/,/
COc1ccc(CCNC(=O)C2CC(=O)N(c3ccccc3)C2)cc1OC (configuration not stated),-0.66,2.9*,-6,18,2,0.0015,5376,1464,i
CCCCn1c(SCC(=O)O)nc2ccccc21,1,-1.7,-3,2,-2,-0.51,/,/,/
COc1ccccc1C(=O)Nc1c2c(nn1-c1cccc(C)c1C)CS(=O)(=O)C2,-0.76,6.6*,8,0,-2,-1.3,14916*,1716,+
O=C(/C=C/c1ccc(Cl)cc1)NC(=S)Nc1ccc(NC(=O)c2ccco2)cc1,/,/,/,2,23,/,/,/,/
CC(=O)N1CCc2cc(S(=O)(=O)NCCC3=CCCCC3)ccc21,1.8,-1.9,-1,/,/,/,/,/,/
CCn1nc(NC(=O)c2ccco2)c2cc3ccccc3nc21,0.19,14*,-3,-2,-1,0.84,12332*,1428,+
O=C(Cc1ccccc1)Nc1ccc(NC(=O)c2ccco2)nc1,0.13,-1.4,1,-8,0,1.2,/,/,/
CCc1ccc(S(=O)(=O)Nc2ccc(O)c3c(=O)cc(-c4ccccc4Cl)oc23)cc1,/,/,/,/,/,0.074,/,/,/
CCOc1cc(NC(=O)C2CC2)c(OCC)cc1NC(=O)c1cccnc1,/,0.06,/,-1,1,/,/,/,/
c1ccc(C2=Nn3c(nnc3-c3ccncc3)SC2)cc1,-0.4,2.9*,2,3,-1,-0.18,9856*,1576,i
Cc1ccc2nc(SCC(=O)NNC(=O)c3ccccc3)[nH]c2c1,/,/,/,-3,4,/,/,/,/
COCCNC(=O)c1c(N)n(-c2ccccc2)c2nc3ccccc3nc12,-0.15,/,4,-6,-4,-0.26,/,/,/
Cc1cccc(C2CC(c3ccccc3)Nc3nc(N)nn32)c1 (configuration not stated),/,18*,-6,15,3,-0.48,16344*,1564,+
CCOC(=O)CC(=O)Nc1ccc(C(=O)OCC)cc1,-0.49,4.5*,-1,-28,12,-0.41,6944,1692,i
SMILES,PTK2B oligo ant,D1 mod,FAK blocker,Mac1 fbg inh,CD11b adhes enh,DAT uptake mod,D1 mod confirm,D1 ag no DA,Isoprot counter
CC(C)(C)[C@H]1C=C(C(=O)O)O[C@@H](OCc2ccc(CO)cc2)C1,/,/,/,/,/,0.3,/,/,/
CCCCCCn1c(SCCN2CCOCC2)nc2c1c(=O)[nH]c(=O)n2C,-0.04,/,0,/,/,0.091,/,/,/
Cc1ccc2c(c1)N(C(=O)CSc1nncn1C)C(C)(C)c1ssc(=S)c1-2,-1.3,2.8*,2,-1,-5,-0.15,6228*,/,+
CCOC(=O)C(CC)Sc1nc2c(cnn2-c2ccccc2)c(=O)[nH]1 (configuration not stated),/,2.8,9,-1,0,0.17,/,/,/
CCOC(=O)c1c(NC(=O)OC)sc(C(=O)N(CC)CC)c1C,-0.72,4.2*,-1,-19,8,0.089,8956*,1472,+
CCOc1cc2c(C#N)c(N3CCOCC3)nc(N)c2c(N)n1,0.72,12*,/,-3,-1,1.2,11932*,1728,+
Cc1nc2oc3c(NCC4CCCO4)ncnc3c2c2c1COC(C)(C)C2 (configuration not stated),-0.13,6.4*,3,/,/,2.2,9548*,/,i
c1ccc(-n2c(SCc3ccncc3)nnc2-c2ccco2)cc1,0.53,10*,1,16,-2,0.61,14488*,/,+
CCCC(c1nnnn1C1CCCC1)N1CCN(C(=O)c2ccco2)CC1 (configuration not stated),0.49,3.4*,-1,-10,0,-0.35,5248,1512,i
Cc1nc(N2CCC(C(N)=O)CC2)c2nnn(Cc3ccccc3)c2n1,0.08,3.2*,/,-3,-4,-0.12,6740*,1504,i
CCCc1cc2c(c(NC(C)=O)n1)c(=O)oc1ccccc12,0.29,7.9*,-6,/,/,1.1,21272*,1716,+
CCN(CC)CCn1c(-c2ccccc2)nc(=S)c2c1CC(C)(C)OC2,0.44,/,-3,5,-8,0.13,/,/,/
O=C(OCn1nnc2ccccc2c1=O)C1CCN(S(=O)(=O)c2cccs2)CC1,0.6,4*,/,/,/,-1.6,11392*,1780,i
CSc1nnc2c3cc(C)ccc3n(Cc3ccccc3)c2n1,-0.52,8.9*,/,-13,22,0.46,14436*,1372,+
O=c1cc(CSc2nc3ccccc3[nH]2)c2ccccc2[nH]1,0.66,/,3,0,1,-0.039,/,/,/
Cn1c(C(=O)OC(C(=O)NCc2ccco2)c2ccncc2)cc2sccc21 (configuration not stated),-0.09,/,5,-1,0,0.013,/,/,/
COCCN(CCOC)Cc1cc(=O)oc2cc3c(cc12)CCC3,0.91,2.4*,-3,10,-2,0.33,9280*,/,+
CCN(CC(=O)Nc1ccc2c(c1)OCCO2)C(=O)c1cccc(S(=O)(=O)N2CCOCC2)c1,0.6,3*,-4,-9,4,0.82,5360,/,i
COc1ccc(Nc2oc(-c3cccs3)nc2C#N)cc1,-0.94,8.1*,1,/,/,-0.15,16196*,1612,+

# From PubChem BioAssay
